High-throughput results deposited in PubChem BioAssay by several laboratories.
An excerpt weighted towards active compounds, which were near 3.9% of everything screened.
HSP90 inh = blocks HSP90-mediated luciferase refolding in reticulocyte lysate. hit rate 0.91% among 290,000. inhibition, % at 5.6 µM. Rabbit reticulocyte lysate, luciferase refolding luminescence, 3 h;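 active = inhibition above the screen-wide mean plus 3 SD, computed separately per campaign, cut at about 16% in these data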;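 also: inhibitors lower the luminescence because luciferase stays unfolded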
HIF-2a inh = blocks HIF-2a reporter activity. hit rate 0.72% among 360,000. 786-0 RCC cells HIF-2a reporter, luciferase luminescence, overnight. inhibition, % at 18.8 µM;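 active = inhibition of the luminescence signal of 40% or more relative to plate controls, in a single-dose primary screen at 18.75 µM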
aSyn UTR inh = 5' untranslated region of α-synuclein, MLPCN primary screen. hit rate 0.82% among 300,000. inhibition, % (tested at 7.5 µM). AID 1813. alpha-synuclein 5'UTR reporter, inhibitor activity; in the data active = inhibition above about 60%;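 also: H4 neuroglioblastoma cells stably carrying SNCA 5'UTR luciferase fusion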
C8 TRAIL sens = caspase-8 TRAIL sensitization; NB7+C8 cells + TRAIL, ATPlite viability luminescence; inhibition (viability loss, TRAIL sensitization), % at 10 µM; hit rate 1% among 360,000; AID 624354;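 active = compounds causing at least 50% loss of cell viability in the single-dose screen, relative to plate controls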
TROY NFkB inh = blocks TROY-dependent signaling in reporter cells. Q293 LMP1-TROYcd NF-kB luciferase reporter, 4 h. inhibition, % at 10 µM. hit rate 0.98% among 360,000. AID 1347056;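 active = compounds whose plate-normalised and pattern-corrected inhibition of the luciferase reporter signal at the single screening dose is 50% or more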
TWEAK-Fn14 inh = inhibitors of TWEAK-Fn14 interaction signaling; TWEAK-stimulated Fn14 reporter cells, luciferase luminescence, 8 h; inhibition, % at 10 µM; hit rate 2% among 360,000; AID 1159606; in the data active = inhibition above about 50%
Hits are given with their value; 0 = inactive; - = no result given.

SMILES	HSP90 inh	HIF-2a inh	aSyn UTR inh	C8 TRAIL sens	TROY NFkB inh	TWEAK-Fn14 inh
COC(=O)c1c(NC(=O)C2COc3ccccc3O2)sc2c1CCN(C(=O)OC)C2 (configuration not stated)	-	0	-	0	0	0
COc1ccc2c(c1)c(C(C)=O)c(C)n2CCc1ccccc1	0	0	0	0	0	68.6
CC1=NN(c2ccccc2)C(=O)/C1=C\C=C\c1ccccc1	0	87.3	0	0	0	94.0
CC1CCN(c2ccc(/C=N/n3nnnc3N)cc2[N+](=O)[O-])CC1	0	0	0	0	0	0
Cn1ccc2c(-c3cccc(C=O)c3)cc3c(c21)C1CCC3C1 (configuration not stated)	-	0	-	0	65	0
O=C1NC(=S)N/C1=C\c1cccnc1	0	0	0	0	0	50.4
COc1cccc(C=Cc2nccc3ccccc23)c1OC	-	0	-	60.5	0	0
COc1cccc(C(=O)O/N=C(\N)c2ccncc2)c1OC	0	0	0	0	0	0
COc1ccc(CCNc2cc(N3CCN(C(=O)c4ccccc4F)CC3)ccc2[N+](=O)[O-])cc1OC	0	0	0	52	0	93
Cc1cc(C(=O)COC(=O)C2COc3ccccc3O2)c(C)n1CC1CCCO1 (configuration not stated)	0	0	0	0	0	0
CC1=NN(C(N)=S)C(=O)C1N=Nc1cccc(C(=O)O)c1 (configuration not stated)	0	45.9	0	0	0	0
O=C(Nc1ccccc1C(=O)O)c1ccccc1	0	0	0	0	0	0
CN1C[C@@H]2[C@@H]3C(=O)N(C)C(=O)[C@@H]3[C@](C)(C1=O)N2C(=O)c1ccc(C(C)(C)C)cc1	-	0	-	0	0	0
CC(C)(C)c1ccc(C(=O)N2CCC2(C)C(=O)NCc2cccs2)cc1 (configuration not stated)	-	0	-	0	0	0
COc1cc2c3nnc(-c4ccccc4)c-3cn(Cc3ccc(F)cc3)c2cc1OC	0	0	0	0	0	0
O=C(O)C1CC=CCC1C(=O)N1CC=C(c2ccccc2)CC1 (configuration not stated)	0	0	0	0	0	78.2
Cc1ccccc1NC(=O)Cc1nc(COC(=O)Cc2cccc(C(F)(F)F)c2)cs1	-	0	-	0	0	0
Nc1ccccc1C(=O)NN=Cc1cccnc1	-	0	-	60.0	0	0
CC(=O)Nc1cccc(C(=O)NNC(=O)c2n[nH]c(=O)c3ccccc23)c1	-	0	-	0	0	0
C/C(=N\Nc1nc(C)cc(-c2ccccc2)n1)c1cccc(N)c1	0	0	0	51	0	0
CN(C(=O)c1cccc(NC(=O)Cc2cccc(NC(=O)C3CCCN(C(=O)C4CCCCC4)C3)c2)c1)C1CC1 (configuration not stated)	-	0	-	0	0	0
COc1ccc(CCNc2ncnc3sccc23)cc1OC	0	0	0	0	0	50.1
Cc1cccc2sc(N(CCN(C)C)C(=O)/C=C/c3cccs3)nc12	0	0	0	0	0	0
COc1cccc(N=Nc2c(N)[nH]n3c(=O)cc(-c4ccccc4)nc23)c1	0	0	0	0	0	0
Cc1cc(C(=O)Nc2sc3c(c2C#N)CCC3)no1	0	0	0	51	0	0
SMILES	HSP90 inh	HIF-2a inh	aSyn UTR inh	C8 TRAIL sens	TROY NFkB inh	TWEAK-Fn14 inh
O=C(Cn1ncc2c1-c1ccccc1OC2)N1CCN(Cc2ccccc2)CC1	0	0	0	0	0	0
CC(C)c1ccc(/C=C/C(=O)NC(=S)Nc2ccc(CN3CCOCC3)cc2)cc1	0	0	0	0	71	100
CCOc1ncccc1C(=O)Nc1cccc(S(=O)(=O)N2CCOCC2)c1	-	0	-	0	0	0
CCCCCCCCNS(=O)(=O)CCNCc1ccccc1OC	-	0	-	0	0	0
COc1ccc(C)c2sc(=NC(=O)c3ccc(C(C)=O)cc3)n(C)c12	0	0	0	0	51.3	0
Nc1ncnc2c1ncn2C1O[C@H](CO)[C@@H](O)[C@@H]1O (some centres not stated)	-	0	-	0	0	0
O=C(NCc1ccco1)c1ccc(Cn2c(=O)c3ccccc3n(Cc3cccc(Cl)c3)c2=O)cc1	0	0	64	0	0	0
O=C(CSc1nnc(NC(=O)c2ccco2)s1)NCc1ccc2c(c1)OCO2	0	0	0	0	0	0
N#C/C(=C/c1ccc(Sc2nc3ccccc3[nH]2)o1)c1cccc(Br)c1	0	0	0	0	68	0
N#Cc1c(N)n(C2OC(CO)C(O)C2O)c2ncnc(N)c12 (configuration not stated)	-	71.0	-	0	61.9	100.7
